Source: PubChem BioAssay (NCATS)
Several values for one entry are separate records, joined by “and”; a condition that tells them apart may be missing. Identical values can stand only once. Records with an inconclusive call do not appear. Activity calls are given as the source filed them. The call rests on the fitted dose curve; in most records, active means well fitted inhibition curve with a large enough effect; inconclusive means small, poorly fitted or top-dose-only effect; inactive means flat fitted curve, though single readings scatter.

test system: KB-3-1; experiment: Cytotoxic Profiling of Annotated Libraries Using Quantitative High-Throughput Screening (AID 1296008); settings: Five cell lines viability, CellTiter-Glo ATP luminescence, 48-72 h; max response: active compounds read low; further: nearly all actives have a fitted effect of over 60% in size
In short: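 Compounds were pin-transferred onto cells and incubated 48 or 72 hr at 37 degree Celsius, 95% humidity. CellTiter-Glo was added, plates sat 10 min at room temperature, then ATP-coupled luminescence was imaged as the viability read-out.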
On the % scale 0 is the no-effect control and ±100 the full control effect; potency means the concentration at half of the fitted maximal effect.

| SMILES | max response | Potency |
| --- | --- | --- |
| C=CCN1CC[C@]23c4c5ccc(O)c4O[C@H]2[C@@H](O)C=C[C@H]3[C@H]1C5 | 10.7% (inactive) |  |
| CC[N+](C)(CC)CCOC(=O)C(O)(c1ccccc1)c1ccccc1 | -0.181% (inactive) |  |
| c1csc(C2(N3CCCCC3)CCCCC2)c1 | 5.46% (inactive) |  |
| COc1ccc2c3c1O[C@H]1C(=O)CC[C@H]4[C@@H](C2)N(C)CC[C@]314 | 8.34% (inactive) |  |
| N#CC(C#N)=Cc1cc(O)c(O)c(O)c1 | -23.8% (inactive) |  |
| Clc1ccc(C(Cn2ccnc2)OCc2csc3c(Cl)cccc23)c(Cl)c1 (centres undefined) | -3.27% (inactive) |  |
| C[C@]12CC[C@H](O)C[C@H]1CC[C@@H]1[C@@H]2CC[C@]2(C)[C@@H](c3ccc(=O)oc3)C[C@H]3O[C@]132 |  | 1840 nM (active) |
| C#CC(C)(O)CC (centres undefined) | -2.82% (inactive) |  |
| N#CN | -5.54% (inactive) |  |
| O=P(O)(O)C(Cl)(Cl)P(=O)(O)O | -7.13% (inactive) |  |
| CCNCC(O)c1cccc(O)c1 (centres undefined) | 6.6% (inactive) |  |
| CNC(=O)Oc1ccccc1C(=O)Nc1ccccc1 | -7.71% (inactive) |  |
| CCCCCl | -7.35% (inactive) |  |
| O=C1C[C@@H]2OCC=C3CN4CC[C@]56c7ccccc7N1[C@H]5[C@H]2[C@H]3C[C@H]46 (tested in a mixture with another compound) | 0.545% (inactive) and 11.6% (inactive) |  |
| CCC1(C)CC(=O)NC(=O)C1 | 4.64% (inactive) |  |
| CCOC(=O)/C=C(C)/C=C/C[C@@H](C)CCCC(C)C | 3.85% (inactive) |  |
| CC(C)(O)[C@@H]1[C@H]2OC(=O)[C@@H]1[C@]1(O)C[C@H]3O[C@]34C(=O)O[C@H]2[C@]14C | 0.436% (inactive) and -3.57% (inactive) |  |

| SMILES | max response | Potency |
| --- | --- | --- |
| CC(N)Cc1ccc(O)cc1 (centres undefined) | -5.37% (inactive) |  |
| C[C@H]1CC[C@]2(NC1)O[C@H]1C[C@H]3[C@@H]4CC[C@H]5C[C@@H](O)CC[C@]5(C)[C@H]4CC[C@]3(C)[C@H]1[C@@H]2C | -2.2% (inactive) |  |
| C[N+]1([O-])[C@@H]2CC[C@H]1CC(OC(=O)C(CO)c1ccccc1)C2 (some centres undefined) | -12.1% (inactive) and -9.46% (inactive) |  |
| CCC1(c2ccccc2)C(=O)NC(=O)N(C(=O)c2ccccc2)C1=O (centres undefined) | -9.95% (inactive) |  |
| C[C@@H](Cc1ccccc1)N(C)C | 9.66% (inactive) |  |
| CC(C)[C@@]1(NC(=O)[C@@H]2C[C@@H]3c4cccc5[nH]cc(c45)C[C@H]3N(C)C2)O[C@@]2(O)[C@@H]3CCCN3C(=O)[C@H](Cc3ccccc3)N2C1=O | 25.3% (inactive) and -16.4% (inactive) |  |
| O=[N+]([O-])c1ccccc1 | 12.1% (inactive) |  |
| CN[C@H]1C[C@@H](N)[C@H](O)[C@@H](O[C@@H]2O[C@H](CO)[C@H](O)[C@@H]3OC4(O[C@H]23)O[C@H](C(N)CO)[C@H](O)[C@H](O)[C@H]4O)[C@@H]1O (some centres undefined) | -7% (inactive) and 5.21% (inactive) |  |
| C[C@]12C[C@H]3S[C@H]3C[C@@H]1CC[C@@H]1[C@@H]2CC[C@]2(C)[C@@H](O)CC[C@@H]12 | 5.47% (inactive) |  |
| CCN(CC)C(=O)/C(Cl)=C(\C)OP(=O)(OC)OC | -1.44% (inactive) |  |
| CC(=O)Oc1ccc2c3c1O[C@H]1[C@@H](OC(C)=O)C=C[C@H]4[C@@H](C2)N(C)CC[C@@]341 | -5% (inactive) and 2.33% (inactive) |  |
| CCNC(C)Cc1cccc(C(F)(F)F)c1 (centres undefined) | 20.4% (inactive) |  |
| CCN(CC)C(=O)N[C@H]1C[C@@H]2c3cccc4[nH]cc(c34)C[C@H]2N(C)C1 | -7.12% (inactive) |  |
| COCC(C)N(C(=O)CCl)c1c(C)csc1C (centres undefined) | -0.17% (inactive) |  |
| CCCC(C)(COC(N)=O)COC(=O)NC1CC1 (centres undefined) | -23.5% (inactive) |  |
| C[C@@H](Cc1ccccc1)NCCC(c1ccccc1)c1ccccc1 | -4.5% (inactive) |  |
| [O]=[Cr](=[O])([OH])[O][Cr](=[O])(=[O])[OH] | -23.8% (inactive) and 6.69% (inactive) |  |
